From PubChem BioAssay (NCI)
Compounds without any hit were thinned out: in the full panel of roughly 83,000, 20% have a hit.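 Results are percent growth after 48 hours of single-concentration exposure. 100 means growth as in untreated cells, lower positive values show inhibition; negative values down to -100 show cell death.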 Values without a mark were called inactive. Active and inactive are the calls of the source. The calls were made as follows: active = growth percent below 10; inactive = the rest.

Key:
Assay in all cases: NCI-60 one-dose screen, 48 h (100 = growth as untreated, 0 = no growth, -100 = all killed)
[1] = tested on: HCT-15 colon; details: 10 µM unless noted
[2] = tested on: HT29 colon; details: 10 µM unless noted
[3] = tested on: SNB-75 CNS; details: 10 µM unless noted
[4] = tested on: U251 CNS; details: 10 µM unless noted
[5] = tested on: PC-3 prostate; details: 10 µM unless noted
[6] = tested on: SK-MEL-5 melanoma; details: 10 µM unless noted
[7] = tested on: UACC-62 melanoma; details: 10 µM unless noted
[8] = tested on: LOX IMVI melanoma; details: 10 µM unless noted
[9] = tested on: SK-MEL-28 melanoma; details: 10 µM unless noted
[10] = tested on: SK-MEL-2 melanoma; details: 10 µM unless noted
[11] = tested on: EKVX NSCLC; details: 10 µM
[12] = tested on: SN12C renal; details: 10 µM unless noted
[13] = tested on: UO-31 renal; details: 10 µM unless noted
[14] = tested on: TK-10 renal; details: 10 µM unless noted
[15] = tested on: ACHN renal; details: 10 µM unless noted
[16] = tested on: CAKI-1 renal; details: 10 µM unless noted
[17] = tested on: A498 renal; details: 10 µM unless noted
[18] = tested on: CCRF-CEM leukemia; details: 10 µM
[19] = tested on: MOLT-4 leukemia; details: 10 µM unless noted

SMILES: Clc1ccc(N/N=C(/c2ccccc2)c2ccccn2)nc1
- growth [1]: 16.2%
- growth [2]: 36.1%
- growth [3]: 43.4%
- growth [4]: 42.1%
- growth [5]: 35.5%
- growth [6]: 25.3%
- growth [7]: 32.5%
- growth [8]: 21.5%
- growth [9]: 51.9%
- growth [10]: 63.5%
- growth [11]: 18.5%
- growth [12]: 47.3%
- growth [13]: 28.3%
- growth [14]: 37.3%
- growth [15]: 24.1%
- growth [16]: 36.2%
- growth [17]: 52.7%
- growth [18]: 14.2%
- growth [19]: 6.84% (active)

SMILES: CCN(CC)CCOC(=O)c1cccnc1
- growth [1]: 98.7%
- growth [2]: 107%
- growth [3]: 79.6%
- growth [4]: 97.7%
- growth [5]: 99.7%
- growth [6]: 98%
- growth [7]: 103%
- growth [8]: 90.9%
- growth [9]: 98.4%
- growth [10]: 91.1%
- growth [12]: 96.2%
- growth [13]: 86.2%
- growth [15]: 99.3%
- growth [16]: 99.6%
- growth [17]: 62.5%
- growth [19]: 94.2%

SMILES: Cc1nc2ccccc2c(=O)n1-c1cccc(OCc2cn(-c3cccc(O)c3)nn2)c1
- growth [1]: 107%
- growth [2]: 96.8%
- growth [3]: 88.4%
- growth [4]: 98.2%
- growth [5]: 87.6%
- growth [6]: 87%
- growth [7]: 81.1%
- growth [8]: 94.6%
- growth [9]: 103%
- growth [10]: 90.6%
- growth [11]: 103%
- growth [12]: 97.4%
- growth [13]: 68.2%
- growth [14]: 100%
- growth [15]: 93.8%
- growth [18]: 88.3%
- growth [19]: 80.8%

SMILES: COc1cc(C(=O)Nc2ccc(N(C)C)cc2)cc(OC)c1OC
- growth [1]: 73.3%
- growth [2]: 86.2%
- growth [3]: 74.9%
- growth [4]: 95.4%
- growth [5]: 91.4%
- growth [6]: 89.9%
- growth [7]: 82%
- growth [8]: 93.3%
- growth [9]: 81.9%
- growth [10]: 78.8%
- growth [12]: 94.2%
- growth [13]: 85.8%
- growth [15]: 93.1%
- growth [16]: 91.1%
- growth [17]: 82.1%
- growth [19]: 92%

SMILES: COc1cccc(NC(=O)NCCNc2nccc(-c3c(-c4ccc(F)cc4)nc4sccn34)n2)c1
- growth [1]: 56.4%
- growth [2]: 39.8%
- growth [3]: 48.3%
- growth [4]: 77.6%
- growth [5]: 89.9%
- growth [6]: 61.6%
- growth [7]: 68.2%
- growth [8]: 72.6%
- growth [9]: 92.2%
- growth [11]: 98.6%
- growth [12]: 72.8%
- growth [13]: 52.4%
- growth [14]: 76.2%
- growth [15]: 44.9%
- growth [16]: 93.4%
- growth [18]: 67.5%
- growth [19]: 77.8%

SMILES: c1ccc(C(=NNc2nc3ccccc3o2)c2ccccn2)nc1
- growth [1]: 16.8%
- growth [2]: 23%
- growth [3]: 31.7%
- growth [4]: 10.6%
- growth [5]: 29.2%
- growth [6]: -58% (active)
- growth [7]: -8.29% (active)
- growth [8]: 0.582% (active)
- growth [9]: 25.2%
- growth [10]: 37.7%
- growth [11]: 8% (active)
- growth [12]: 16.1%
- growth [13]: 2.19% (active)
- growth [14]: 41.8%
- growth [15]: 8.01% (active)
- growth [16]: 5.09% (active)
- growth [17]: -27% (active)
- growth [18]: 3.17% (active)
- growth [19]: 12.3%

SMILES: CCOC(=O)C1C(=O)C(=O)N(C(C)C)C1C(=O)OCC (stereo not given)
- growth [1]: 94.1%
- growth [2]: 98.2%
- growth [3]: 85.9%
- growth [4]: 107%
- growth [5]: 97.8%
- growth [6]: 103%
- growth [7]: 96.4%
- growth [8]: 102%
- growth [9]: 108%
- growth [10]: 113%
- growth [11]: 106%
- growth [12]: 94.4%
- growth [13]: 86.2%
- growth [14]: 99.1%
- growth [15]: 94.3%
- growth [16]: 105%
- growth [18]: 110%
- growth [19]: 122%

SMILES: CCCC[N+](C)(N)CCCC
- growth [1]: 98%
- growth [2]: 101%
- growth [3]: 93.3%
- growth [4]: 106%
- growth [5]: 90.5%
- growth [6]: 108%
- growth [7]: 105%
- growth [8]: 87.3%
- growth [9]: 109%
- growth [10]: 108%
- growth [12]: 104%
- growth [13]: 91.7%
- growth [14]: 109%
- growth [15]: 99.7%
- growth [16]: 94.4%
- growth [17]: 115%
- growth [19]: 94.6%

SMILES: O=C1Nc2c(c(=O)n(-c3ccccc3)c3ccccc23)C(c2ccc(Cl)cc2)N1 (stereo not given)
- growth [1]: 90.4%
- growth [2]: 106%
- growth [3]: 80.7%
- growth [4]: 85.9%
- growth [5]: 105%
- growth [6]: 80.4%
- growth [7]: 62.8%
- growth [8]: 36.4%
- growth [9]: 90.9%
- growth [11]: 86.8%
- growth [12]: 76.3%
- growth [13]: 80.5%
- growth [14]: 54.8%
- growth [15]: 102%
- growth [16]: 101%
- growth [17]: 98.1%
- growth [18]: 79.5%
- growth [19]: 81.9%

SMILES: C/C=C/C/C=C/[C@H](C)C[C@H](O)[C@@H]1C[C@@H]2O[C@H]2/C=C/[C@@H]2OC(C)(C)O[C@H]2/C=C/C[C@H](C)CC(=O)O1
- growth [1]: 19.7%
- growth [2]: 28.1%
- growth [3]: 36.3%
- growth [4]: 30%
- growth [5]: 57.8%
- growth [6]: 31%
- growth [7]: 8.91% (active)
- growth [8]: 44.3%
- growth [9]: 59.3%
- growth [11]: 67.2%
- growth [12]: 38.2%
- growth [13]: 5.37% (active)
- growth [14]: 18.8%
- growth [15]: 38.4%
- growth [16]: 19.2%
- growth [17]: 96.5%
- growth [18]: 24.7%
- growth [19]: 34.6%

SMILES: O=P(OCCCl)(OCCCl)C(O)c1ccccc1Cl (stereo not given)
- growth [1]: 99.5%
- growth [2]: 101%
- growth [3]: 96.7%
- growth [4]: 113%
- growth [5]: 103%
- growth [6]: 112%
- growth [7]: 106%
- growth [8]: 104%
- growth [9]: 113%
- growth [10]: 112%
- growth [12]: 111%
- growth [13]: 80.2%
- growth [14]: 102%
- growth [15]: 98.4%
- growth [16]: 76.4%
- growth [17]: 121%
- growth [19]: 99.8%

SMILES: O=C(O)/C(Br)=C/c1c[nH]c2ccc(Br)cc12
- growth [1]: 114%
- growth [2]: 106%
- growth [3]: 105%
- growth [4]: 105%
- growth [5]: 123%
- growth [6]: 107%
- growth [7]: 104%
- growth [8]: 101%
- growth [9]: 63.7%
- growth [10]: 99%
- growth [11]: 119%
- growth [12]: 108%
- growth [13]: 88.8%
- growth [14]: 117%
- growth [15]: 104%
- growth [16]: 97.6%
- growth [17]: 132%
- growth [18]: -46.1% (active)
- growth [19]: 31.8%

SMILES: CCC(C)(CC)c1ccc(O)c(C)c1
- growth [1]: 101%
- growth [2]: 104%
- growth [3]: 86.2%
- growth [4]: 97.7%
- growth [5]: 98.9%
- growth [6]: 104%
- growth [7]: 109%
- growth [8]: 97%
- growth [9]: 110%
- growth [10]: 82.2%
- growth [12]: 102%
- growth [13]: 102%
- growth [15]: 106%
- growth [16]: 109%
- growth [17]: 100%
- growth [19]: 106%

SMILES: Cc1ccc(S(=O)(=O)NC(CCC(=O)Nc2ccccc2)C(=O)Nc2ccccc2)cc1 (stereo not given)
- growth [1]: 0.514% (active)
- growth [2]: -14.5% (active)
- growth [3]: -24.9% (active)
- growth [4]: -43.8% (active)
- growth [5]: -10.4% (active)
- growth [6]: -65.5% (active)
- growth [7]: -45.6% (active)
- growth [8]: -21.6% (active)
- growth [9]: -33.2% (active)
- growth [10]: -39.6% (active)
- growth [12]: 3.91% (active)
- growth [13]: -16.3% (active)
- growth [14]: -12.9% (active)
- growth [15]: -50.7% (active)
- growth [16]: 12%
- growth [17]: -20.7% (active)
- growth [18]: 5.4% (active)
- growth [19]: 8.8% (active)

SMILES: c1ccc(-c2cn3ccnc3c(-c3ccc4ncn(C5CCCCC5)c4c3)n2)cc1
- growth [1]: 48.4%
- growth [2]: 51.7%
- growth [3]: 55.6%
- growth [4]: 62.7%
- growth [5]: 7.96% (active)
- growth [6]: 63.5%
- growth [7]: 34.4%
- growth [8]: 60.4%
- growth [9]: 82%
- growth [10]: 83.5%
- growth [11]: 75.8%
- growth [12]: 71.2%
- growth [13]: 44.8%
- growth [14]: 97.7%
- growth [15]: 64.1%
- growth [17]: 73.9%
- growth [18]: 18.7%
- growth [19]: 32.3%

SMILES: CCCCCN1CCN(C(CC(=O)c2ccccc2)C(=O)c2ccccc2)CC1 (stereo not given)
- growth [1]: 94.5%
- growth [2]: 96.4%
- growth [3]: 100%
- growth [4]: 92.6%
- growth [5]: 92.6%
- growth [6]: 106%
- growth [8]: 82.8%
- growth [9]: 119%
- growth [10]: 104%
- growth [11]: 110%
- growth [13]: 95%
- growth [14]: 99.9%
- growth [15]: 106%
- growth [16]: 81.6%
- growth [18]: -14.7% (active)
- growth [19]: 27.9%

SMILES: CN(C)CCOC(=O)C(C)(C)C
- growth [1]: 101%
- growth [2]: 99.7%
- growth [3]: 100%
- growth [4]: 102%
- growth [5]: 93.6%
- growth [6]: 105%
- growth [7]: 93.3%
- growth [8]: 105%
- growth [9]: 26%
- growth [10]: 103%
- growth [12]: 102%
- growth [13]: 89.9%
- growth [14]: 102%
- growth [15]: 98.1%
- growth [16]: 105%
- growth [17]: 103%
- growth [19]: 95.9%

SMILES: COc1cccc(CNC(=O)c2cccc(C3CC(=O)c4c(cc(OC)c(OC)c4OC)O3)c2)c1 (stereo not given)
- growth [1]: 43.5%
- growth [2]: 68%
- growth [3]: 27.7%
- growth [4]: 49.3%
- growth [5]: 20.8%
- growth [6]: 59.4%
- growth [7]: 24.3%
- growth [8]: 44.9%
- growth [9]: 65.7%
- growth [10]: 38.5%
- growth [11]: 72.4%
- growth [12]: 72.7%
- growth [13]: 51.6%
- growth [14]: 87.7%
- growth [15]: 47.9%
- growth [16]: 77.3%
- growth [17]: 81.7%
- growth [18]: 13.3%
- growth [19]: 67%
